Measurements as given in PubChem BioAssay (NCATS).
Inconclusive results are not listed. Entries that show only a call come without a potency. Active and inactive are the calls of the source. Calls follow the shape of the dose curve; as a rule, active = well fitted cell-killing curve with a large enough effect; inconclusive = small, poorly fitted or top-dose-only effect, or effect the other way; inactive = no such curve, though single readings can be large or run the other way.

Assay: Quantitative High-Throughput drug screen in 47 multiple myeloma cell lines against the NCATS MIPE library collection: ARP1_JJKsccF8 cell viability assay (AID 1918928; also: nearly all actives have a fitted effect of over 40% in size)
Conditions: ARP1 myeloma cells viability, CellTiter-Glo ATP, 48 h; series mostly up to 45.8 µM
Text: PI: Beverly A. Mock Ph.D.
Laboratory of Cancer Biology and Genetics,
Center for Cancer Research, National Cancer Institute,
National Institute of Health, Bethesda, Maryland
Drug resistance and disease progression are common in multiple myeloma (MM) patients, underscoring the need for new therapeutic combinations. […] We hypothesized that effective combinations would reduce MYC expression and enhance p16 activity. […] These preclinical data identify potentially useful drug combinations for evaluation in drug-resistant MM and reveal potential mechanisms of combined drug sensitivity.
Described herein is the primary MIPE qHTS used to cherrypick compounds. Validated compounds were then further tested for potential synergistic activiy.
[1] Peat TJ, Gaikwad SM, Dubois W, Gyabaah-Kessie N, Zhang S, Gorjifard S, Phyo Z, Andres M, Hughitt VK, Simpson RM, Miller MA, Girvin AT, Taylor A, Williams D, D'Antonio N, Zhang Y, Rajagopalan A, Flietner E, Wilson K, Zhang X, Shinn P, Klumpp-Thomas C, McKnight C, Itkin Z, Chen L, Kazandijian D, Zhang J, Michalowski AM, Simmons JK, Keats J, Thomas CJ, Mock BA. Drug combinations identified by high-throughput screening promote cell cycle transition and upregulate Smad pathways in myeloma. Cancer Lett. 2023 Aug 1;568:216284. doi: 10.1016/j.canlet.2023.216284. Epub 2023 Jun 24. PMID: 37356470; PMCID: PMC10408729.
SEQUENCE No. (e.g., 1, 2, 3, etc.); […] (e.g., Cells, Incubation, Reagent, etc.); VALUE and DESCRIPTION.
1; Cells; 5 uL; white, solid bottom 1536-well Greiner assay plate.
2; Compounds; 23 nL; Kalypsis pin tool (Wako USA) equipped with a 1536-well pin head to transfer to the assay plates.
3; Incubation; 48 hours; 37C incubation.
4; Reagent;5uL; CellTiter Glo (Promega).
5; Detector; 425V; Luminescence; Viewlux PerkinElmer.
NOTES (numbers refer to Sequence numbers above)
1. The cell-based screening methods employed in this study were like those previously published. Briefly, the corresponding myeloma cell lines were screened in 1,536-well plates with 500 cells, 5-uL per well for inhibition of cell viability (assessed by measuring ATP levels with CellTiterGlo).
2. NCATS MIPE 4.0 library of approved and investigational drugs were added using the Kalypsis pin tool. Wells treated with DMSO only for 100% viability and media only cells for 0% viability were used as controls.
3. The assay plates were covered and incubated for 48 hours in a 37C, 5% CO2 incubator with controlled humidity.
4. After 48 hours, CellTilter-GloTM luminescent substrate mix (Promega) reagent was added to the assay plate and plates we incubated for 5 min at room temperature.
5. Signal was measured as median relative luminescence units on a ViewLux (PerkinElmer) multiplate reader.
[1] Heske CM, Davis MI, Baumgart JT, Wilson K, Gormally MV, Chen L, Zhang X, Ceribelli M, Duveau DY, Guha R, Ferrer M, Arnaldez FI, Ji J, Tran HL, Zhang Y, Mendoza A, Helman LJ, Thomas CJ. Matrix Screen Identifies Synergistic Combination of PARP Inhibitors and Nicotinamide Phosphoribosyltransferase (NAMPT) Inhibitors in Ewing Sarcoma. Clin Cancer Res. 2017 Dec 1;23(23):7301-7311. doi: 10.1158/1078-0432.CCR-17-1121. Epub 2017 Sep 12. PMID: 28899971; PMCID: PMC6636827.
Potency is read from the fitted curve at half-maximal effect.

SMILES	Potency
CC(=O)O[C@@]12CO[C@H]1C[C@H](O)[C@@]1(C)C(=O)[C@H](O)C3=C(C)[C@@H](O)C[C@@](O)([C@@H](OC(=O)c4ccccc4)[C@@H]21)C3(C)C	2640 nM (active)
c1ccc2c(CN3CCNCC3)cccc2c1	inactive
CSCC[C@@H](NC(=O)[C@@H](Cc1ccccc1)NC(=O)CNC(=O)CNC(=O)[C@@H](N)Cc1ccc(O)cc1)C(=O)O	inactive
C[C@H]1CCCC=CC2C[C@H](O)C[C@@H]2[C@H](O)C=CC(=O)O1 (stereo not given in full)	inactive
CC(C)(C)[C@]1(O)C[C@@H]2OC(=O)C[C@@]23C(=O)O[C@@H]2OC(=O)[C@H](O)C213 (stereo not given in full)	inactive
COc1ccc(C(=O)c2c(C)n(CCN3CCOCC3)c3cc(I)ccc23)cc1	23500 nM (active)
CC(=CCCC1=CCC(C2=CC(=O)OC2O)OC1O)CCC1=C(C)CCCC1(C)C (stereo not given)	inactive
Cc1c(C(=O)c2cccc3ccccc23)c2cccc3c2n1[C@H](CN1CCOCC1)CO3	26400 nM (active)
C[C@]12CC[C@H]3[C@@H](CCC4=CC(=O)CC[C@@]43C)[C@H]1CC[C@H]2O	inactive
O=[N+]([O-])c1ncc[nH]1	inactive
CCN1CCN(C(=O)Cc2ccc(Nc3ncc(F)c(Nc4ccc(C(=O)Nc5ccccc5Cl)cc4)n3)cc2)CC1	3720 nM (active)
CC(C)[C@]12O[C@@H]1[C@@H]1O[C@]13[C@]1(O[C@H]1C[C@@H]1C4=C(CC[C@@]13C)C(=O)OC4)[C@H]2O	inactive
CCCN1CCO[C@@H]2c3cc(O)ccc3OC[C@@H]21	inactive
CC(=O)OCC1=C(C(=O)O)N2C(=O)[C@@H](N)[C@@H]2SC1	inactive
C[C@]12CC[C@H](O)CC1=CC[C@H]1[C@H]3CCC(=O)[C@@]3(C)CC[C@@H]12	inactive
O=C(Oc1ccc([N+](=O)[O-])cc1)N1CCC(C(O)(c2ccc3c(c2)OCO3)c2ccc3c(c2)OCO3)CC1	inactive
CN1[C@H]2CC(O)C[C@H]1[C@H]1O[C@H]12 (stereo not given in full)	20900 nM (active)
CC[C@H]1C=CC=CC[C@@H](C)[C@H](O)[C@@](C)(O)C(=O)[C@@H](C)[C@H](O)[C@@H](C)C(=O)[C@@H](C)[C@H](O)[C@@H](C)C=CC(=O)O[C@@H]2[C@@H](C)[C@H](CC1)O[C@]1(CC[C@H](C)[C@H](C[C@@H](C)O)O1)[C@H]2C	2.1 nM (active)
C[C@@H]1CC[C@@]2(OC1)O[C@H]1C[C@H]3[C@@H]4CC=C5C[C@@H](O[C@@H]6O[C@H](CO)[C@@H](O[C@@H]7O[C@@H](C)[C@H](O)[C@@H](O)[C@@H]7O)[C@H](O)[C@@H]6O[C@@H]6O[C@@H](C)[C@H](O)[C@@H](O)[C@@H]6O)CC[C@]5(C)[C@@H]4CC[C@]3(C)[C@@H]1[C@H]2C	3320 nM (active)
CC(C)N(CCNC(=O)CN1CCCC1=O)C(C)C	inactive

SMILES	Potency
NC1=NC(=O)N2CC12 (stereo not given)	inactive
CN1CCN(c2ccc([N+](=O)[O-])c3no[n+]([O-])c23)CC1	9350 nM (active)
O=C(Oc1ccc([N+](=O)[O-])cc1)N1CCN(Cc2cccc(Oc3ccccc3)c2)CC1	inactive
Cc1nc(-c2ccc(-c3ccc(C(=O)N4CCc5cc6c(cc54)C4(CCN(C)CC4)CO6)cc3)c(C)c2)no1	inactive
CC1=C(O)C(=O)C=C2C1=CC=C1[C@@]2(C)CC[C@@]2(C)[C@@H]3C[C@](C)(C(=O)O)CC[C@]3(C)CC[C@]12C	743 nM (active)
C[C@@H]1O[C@@H](O[C@@H]2C=C3CC[C@@H]4[C@@H](CC[C@]5(C)[C@H](c6ccc(=O)oc6)CC[C@@]45O)[C@@]3(C)CC2)[C@H](O)[C@H](O)[C@H]1O	20.9 nM (active)
CC(=Cc1csc(C)n1)[C@@H]1C[C@H]2O[C@]2(C)CCC[C@H](C)[C@@H](O)[C@@H](C)C(=O)C(C)(C)[C@@H](O)CC(=O)O1	inactive
C[C@](O)(COc1ccc(C#N)cc1)C(=O)Nc1ccc(C#N)c(C(F)(F)F)c1	inactive
CC=C(C)C(=O)O[C@H]1C(C)=C2[C@@H]3OC(=O)[C@@](C)(O)[C@@]3(O)[C@@H](OC(=O)CCC)C[C@](C)(OC(C)=O)[C@@H]2[C@@H]1OC(=O)CCCCCCC	29.6 nM (active)
O=C(Nc1ccncc1)C(=O)c1cn(Cc2ccc(Cl)cc2)c2ccccc12	74.3 nM (active)
COC[C@H]1OC(=O)c2coc3c2[C@@]1(C)C1=C(C3=O)[C@@H]2CC[C@H](O)[C@@]2(C)C[C@@H]1OC(C)=O	332 nM (active)
CCOP(=O)(OCC)C(C)NC(=O)N(CCCl)N=O (stereo not given)	inactive
COc1ccc2c(c1)CN(C)CC2c1ccc(Cl)c(Cl)c1 (stereo not given)	20900 nM (active)
C[C@@H]1CC[C@H]2[C@@H](C)C(=O)O[C@@H]3O[C@@]4(C)CC[C@H]1[C@]32OO4	332 nM (active)
CC(=Cc1csc(C)n1)[C@@H]1C[C@H]2O[C@@H]2CCC[C@H](C)[C@@H](O)[C@@H](C)C(=O)C(C)(C)[C@@H](O)CC(=O)O1	inactive
CCN1C[C@]2(OC(=O)c3ccccc3NC(C)=O)CC[C@H](OC)[C@@]34[C@H]5CC6[C@@H](OC)C[C@](O)(C(C[C@@H]23)[C@@H]14)[C@@]5(O)[C@@H]6OC	inactive
CC(C)(O)C(=O)Nc1ccc([N+](=O)[O-])c(C(F)(F)F)c1	inactive
CCNC(=O)C[C@@H]1N=C(c2ccc(Cl)cc2)c2cc(OC)ccc2-n2c(C)nnc21	372 nM (active)
O=c1[nH]c2ccccc2n1C1CCN(Cc2ccc(-c3[nH]c4cc5ncnc5cc4nc3-c3ccccc3)cc2)CC1	14800 nM (active)
C1=C2CCCN[C@H]2[C@@H]2C[C@H]1[C@@H]1CCCCN1C2	inactive
